From PubChem BioAssay AID1159580 (chemical genetic matrix, 2015)
Hit rate of the full screen: of about 5,500 compounds, about 2,000 (36%) were called active. Another 18% or so got no clear call; they are omitted. No stated cut-off is given here; in the data, active means normalized growth mostly below about 0.91 (no sharp cut-off); inconclusive means no clear call, values can overlap the other calls; inactive means mostly above about 0.92. The list shows a part of the results.

Assay: chemical genetic growth profiling, strain panel (AID 1159580);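 further: tested at 20 µM; growth read once vehicle control cultures reached saturation at 30 °C; 1 = growth at the plate median or of vehicle wells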
Details: S. cerevisiae deletion strains, growth OD
[1] = locus YHR030C, strain SLT2, stronger effect = lower value
[2] = locus YHR079C, strain IRE1, stronger effect = lower value
[3] = locus YJL095W, strain BCK1, stronger effect = lower value
[4] = locus YJR066W, strain TOR1, stronger effect = lower value
[5] = locus YLR113W, strain HOG1, stronger effect = lower value
[6] = locus YNL183C, strain NPR1, stronger effect = lower value
[7] = locus YOR231W, strain MKK1, stronger effect = lower value
[8] = locus YPL256C, strain CLN2, stronger effect = lower value

Measured: normalized growth

C=C[C@@]1(C)CC(=O)[C@@]2(O)[C@](C)(O1)[C@@H](O)[C@@H](O)C1C(C)(C)CC[C@H](O)[C@@]12C (stereo partly specified)
inactive: [1] 0.962 | [2] 0.971 | [3] 0.989 | [4] 0.957 | [5] 0.992 | [6] 0.995 | [7] 0.992 | [8] 0.976

O=C1OC(CN2CCOCC2)CN1/N=C\c1ccc([N+](=O)[O-])o1 (stereo unspecified)
inactive: [1] 0.93 | [2] 0.948 | [3] 0.952 | [4] 0.844 | [5] 1.03 | [6] 0.856 | [7] 0.931 | [8] 0.961
